In all, about 16,000 compounds went through this assay and about 5,100 (32%) were called active. About 25% were inconclusive and are not listed. The list shows a part of the results. A number with no mark means an inactive call. Calls come from the whole dose curve; as a rule, active = well fitted curve in the direction sought with a large enough effect; inconclusive = small, poorly fitted or top-dose-only effect, or effect the other way; inactive = no such curve, though single readings can be large or run the other way.
% is set by controls: 0 for no effect and ±100 for the full control effect.

The target of this test is Cytochrome P450 3A4 (Homo sapiens) (UniProt P08684). Put plainly: Cytochrome panel assay with activity outcomes. The settings on record: recombinant CYP, pro-luciferin dealkylation, luminescence, p450-cyp3a4; series mostly up to 57.1 µM.
Sequence of Cytochrome P450 3A4 (Homo sapiens) (P08684 whole entry, looked up): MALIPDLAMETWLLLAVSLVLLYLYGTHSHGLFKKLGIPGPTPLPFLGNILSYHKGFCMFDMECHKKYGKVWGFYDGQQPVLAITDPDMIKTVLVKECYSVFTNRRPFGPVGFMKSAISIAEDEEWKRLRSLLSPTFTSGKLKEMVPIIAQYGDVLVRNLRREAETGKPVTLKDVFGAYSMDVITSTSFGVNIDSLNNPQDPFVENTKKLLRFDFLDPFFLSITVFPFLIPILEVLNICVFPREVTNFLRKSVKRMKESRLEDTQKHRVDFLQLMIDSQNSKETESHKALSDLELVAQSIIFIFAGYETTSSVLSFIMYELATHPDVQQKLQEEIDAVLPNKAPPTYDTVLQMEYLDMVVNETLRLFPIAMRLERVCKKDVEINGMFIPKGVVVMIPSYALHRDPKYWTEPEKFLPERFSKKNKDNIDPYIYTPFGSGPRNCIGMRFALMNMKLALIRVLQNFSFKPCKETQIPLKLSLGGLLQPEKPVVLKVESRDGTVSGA
For `CCn1c(CC(C)C)n[nH]c1=S`, the AC50 entry is “inactive”.

With `Cc1ccccc1C(=O)c1c[nH]c(C(=O)NCC2CCCO2)c1` (stereo unspecified), the activity, negative = inhibition is 2.67% [at 11.4 µM].

Turning to `N/C(=N\O)c1cn([C@@H]2O[C@@H](CO)[C@H](O)[C@@H]2O)c2ncnc(NO)c12`, the activity, negative = inhibition is -7.27% [at 11.4 µM].

Regarding `NC(N)=[N+]1CCc2ccccc2C1`, the AC50 result was “inactive”.

In the case of `COCCn1c(=O)c(-c2cn(C)c3ccccc23)nc2cnc(Oc3ccccc3)nc21`, the AC50 was 3.16 µM (active).

For `COCCCNC(=O)c1c(N)n(/N=C/c2ccccn2)c2nc3ccccc3nc12`, the AC50 is 4.47 µM (active).

For `COCC(=O)N1CCC2(CCCN(c3ncccn3)C2)CC1`, the AC50 entry was “inactive”.

`C[N+]1(NCC[N@@+]2(C)CCc3ccccc3C2)CCCCC1`: the activity, negative = inhibition was 0.246% [at 11.4 µM].

`COc1cccc2c1C(=O)c1c(O)c3c(c(O)c1C2=O)C[C@@](O)(C(=O)CO)C[C@H]3O[C@H]1C[C@@H](N)[C@H](O)[C@@H](C)O1.[W]`: the activity, negative = inhibition is -15.2% [at 11.4 µM].

Consider `CC1(C)S[C@@H]2[C@H](NC(=O)[C@@H](NC(=O)N3CCNC3=O)c3ccccc3)C(=O)N2[C@H]1C(=O)O`, for which the AC50 result is “inactive”.

On to `Cc1ccccc1-c1cncnc1Nc1ccccc1`, for which the AC50 is 0.631 µM (active).

Turning to `N#Cc1cccc(-c2nccc(NCc3cccnc3)n2)c1`, the AC50 was 0.794 µM (active).

In the case of `COc1ccc2cc(C(=O)Nc3ccc(F)cc3)sc(=O)c2c1OC`, the activity, negative = inhibition was -4.97% [at 2.29 µM].

With `COc1ccc(C(=O)N2CC3(CC(c4cccc([N+](=O)[O-])c4)=NO3)C[C@H]2C(=O)NCC(N)=O)cc1` (stereo partly specified), the activity, negative = inhibition was 15.2% [at 2.29 µM].

With `CC(C)CO/N=C1/C[C@@H](O)[C@@H](O)[C@@H]2[C@@H]3C(=O)N(Cc4ccccc4)C(=O)[C@H]3CC[C@@H]12`, the activity, negative = inhibition is -11.8% [at 11.4 µM].

As to `CCc1cc2c(Sc3nc4ccccc4s3)ncnc2s1`, the activity, negative = inhibition was 6.04% [at 2.29 µM].

As to `O=C1CCCN1CC(CN1CCOCC1)Sc1nnnn1-c1ccccc1` (stereo unspecified), the AC50 is 15.8 µM (active).

The values are drawn from PubChem BioAssay AID1851 (National Center for Advancing Translational Sciences (NCATS), 2009).
